The values that follow come from PubChem BioAssay (EPA / NIEHS).

Test [1] can be described thus: BSK_CASM3C_SRB: Viability Assessment in the BioMAP Diversity Plus: CASM3C Assay (AID 2283050).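 Also: total protein by SRB staining as cytotoxicity measure in parallel cultures.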 As to conditions: primary human coronary artery smooth muscle cells.
Read-out in test [2]: Tissue Factor, F3 (gene 2152)
The experiment in a line: BSK_CASM3C_TissueFactor: BioMAP Diversity Plus: CASM3C Assay for Tissue Factor Biomarker Activity (AID 2283052).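 Also: cell surface tissue factor protein level read by ELISA.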 As to conditions: primary human coronary artery smooth muscle cells; actives raise or lower the signal.

Read-out in test [3]: Interferon-gamma inducible Protein 10 (IP10), CXCL10 (gene 3627)
The experiment in a line: BSK_hDFCGF_IP10: BioMAP Diversity Plus: hDFCGF Assay for Interferon-gamma inducible Protein 10 (IP10) Biomarker Activity (AID 2283053). As to conditions: primary human foreskin fibroblasts; actives raise or lower the signal. The method, boiled down: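 ELISA read-out of IP-10 (CXCL10) from primary human skin fibroblasts, 24 h after compound addition. Gain or loss of signal versus DMSO baseline, bidirectional curve fitting.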

Read-out in test [4]: Epidermal growth factor receptor (EGFR), EGFR (gene 1956)
Briefly: BSK_hDFCGF_EGFR: BioMAP Diversity Plus: hDFCGF Assay for Epidermal growth factor receptor (EGFR) Biomarker Activity (AID 2283057). Particulars: primary human foreskin fibroblasts; actives raise or lower the signal. The method, boiled down:
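ELISA readout of EGFR on human dermal fibroblasts (primary foreskin cells), 24 h post-dosing; bidirectional curve fit vs DMSO baseline, gain or loss of signal scored.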

Read-out in test [5]: Interleukin-8 (IL8), CXCL8 (gene 3576)
The experiment in a line: BSK_hDFCGF_IL8: BioMAP Diversity Plus: hDFCGF Assay for Interleukin-8 (IL8) Biomarker Activity (AID 2283058). As to conditions: primary human foreskin fibroblasts; actives raise or lower the signal. The method, boiled down: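 Fibroblast monolayers (human foreskin, hDFCGF) received test chemical for 24 h before ELISA detection of IL-8; either increases or decreases relative to DMSO count as activity.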

A short description of test [6]: BSK_hDFCGF_Proliferation: Cell Proliferation Assessment in the BioMAP Diversity Plus: hDFCGF Assay (AID 2283059).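 Also: curves fitted for both rise and fall of signal versus DMSO baseline.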 Particulars: primary human foreskin fibroblasts. The method, boiled down: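 This proliferation readout used SRB total-protein staining of human foreskin fibroblasts […], normalized to DMSO with bidirectional curve fitting.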
A short description of test [7]: BSK_hDFCGF_SRB: Viability Assessment in the BioMAP Diversity Plus: hDFCGF Assay (AID 2283061).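 Also: cells exposed to compound for 24 h before the read.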 As to conditions: primary human foreskin fibroblasts. The method, boiled down:
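SRB-based viability read on primary human skin fibroblasts at 24 h: TCA fixation, 0.1% dye, 560 nm. Gain or loss of signal is fitted against the DMSO negative control.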

Read-out in test [8]: TIMP metallopeptidase inhibitor 1 (TIMP1), TIMP1 (gene 7076)
Briefly: BSK_hDFCGF_TIMP1: BioMAP Diversity Plus: hDFCGF Assay for TIMP metallopeptidase inhibitor 1 (TIMP1) Biomarker Activity (AID 2283062). As to conditions: primary human foreskin fibroblasts; actives raise or lower the signal. The procedure, abridged:
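Bidirectional curve fitting against DMSO baseline yielded this endpoint, based on ELISA detection of TIMP-1 in primary human foreskin fibroblasts exposed to compound for 24 h.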

Read-out in test [9]: Matrix Metallopeptidase 1 (MMP1), MMP1 (gene 4312)
The experiment in a line: BSK_hDFCGF_MMP1: BioMAP Diversity Plus: hDFCGF Assay for Matrix Metallopeptidase 1 (MMP1) Biomarker Activity (AID 2283064). As to conditions: primary human foreskin fibroblasts; actives raise or lower the signal. The procedure, abridged: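 ELISA read-out of MMP1 from human foreskin fibroblasts (primary skin cells), 24 h post-dose. Gain or loss of signal was fitted bidirectionally versus DMSO negative control; cytotoxicity was checked by SRB in parallel cultures.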

Read-out in test [10]: Vascular cell adhesion molecule 1 (VCAM1), VCAM1 (gene 7412)
Briefly: BSK_hDFCGF_VCAM1: BioMAP Diversity Plus: hDFCGF Assay for Vascular cell adhesion molecule 1 (VCAM1) Biomarker Activity (AID 2283065).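 As to AC50: VCAM-1 protein level quantified by ELISA after 24 h chemical exposure.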 As to conditions: primary human foreskin fibroblasts; actives raise or lower the signal. The method, boiled down:
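Measured after 24 h chemical treatment of primary human skin fibroblasts, VCAM-1 was detected by ELISA and concentration-response analysed in both directions versus DMSO vehicle.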

Read-out in test [11]: Interferon-gamma inducible Protein 10 (IP10), CXCL10 (gene 3627)
Briefly: BSK_KF3CT_IP10: BioMAP Diversity Plus: KF3CT Assay for Interferon-gamma inducible Protein 10 (IP10) Biomarker Activity (AID 2283068). As to conditions: primary human keratinocytes with fibroblasts; actives raise or lower the signal. The method, boiled down:
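Signal is secreted/surface IP-10 by ELISA in a human primary skin co-culture of keratinocytes and foreskin fibroblasts, taken 24 h post-dosing; DMSO served as negative control.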

Read-out in test [12]: Transforming growth factor beta 1 (TGFb1), TGFB1 (gene 7040)
Briefly: BSK_KF3CT_TGFb1: BioMAP Diversity Plus: KF3CT Assay for Transforming growth factor beta 1 (TGFb1) Biomarker Activity (AID 2283072). As to conditions: primary human keratinocytes with fibroblasts; actives raise or lower the signal. The method, boiled down: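 Read-out: ELISA for TGF-b1 in keratinocyte/foreskin fibroblast human skin co-culture, 24 h after dosing; bidirectional curve fit vs DMSO baseline; gain or loss of signal scored.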

Read-out in test [13]: urokinase plasminogen activator (uPA), PLAU (gene 5328)
The experiment in a line: BSK_KF3CT_uPA: BioMAP Diversity Plus: KF3CT Assay for urokinase plasminogen activator (uPA) Biomarker Activity (AID 2283075). Particulars: primary human keratinocytes with fibroblasts; actives raise or lower the signal. The procedure, abridged: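 Skin co-culture (keratinocytes + foreskin fibroblasts), human primary; 24 h post-dose; uPA by ELISA; gain/loss fit vs DMSO baseline.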

Read-out in another test: CD40, CD40 (gene 958)
The experiment in a line: BSK_LPS_CD40: BioMAP Diversity Plus: LPS Assay for CD40 Biomarker Activity (AID 2283076). As to conditions: primary human HUVEC with PBMC; actives raise or lower the signal. The procedure, abridged: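 Using a multiplexed primary human co-culture (umbilical vein endothelium plus PBMC), CD40 was read by ELISA 24 h after dosing, with cytotoxicity tracked by sulforhodamine B staining of parallel cultures and activity fitted bidirectionally versus DMSO.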

Read-out in test [14]: E-selectin (Homo sapiens) (UniProt P16581)
The experiment in a line: BSK_LPS_Eselectin: BioMAP Diversity Plus: LPS Assay for Eselectin Biomarker Activity (AID 2283077). As to conditions: primary human HUVEC with PBMC; actives raise or lower the signal. The method, boiled down: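 Dose chemical onto LPS-driven HUVEC/PBMC co-culture; after 24 h, run ELISA for E-selectin; fit up- and down-going responses relative to DMSO control.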

Read-out in test [15]: Interleukin-8 (IL8), CXCL8 (gene 3576)
Briefly: BSK_LPS_IL8: BioMAP Diversity Plus: LPS Assay for Interleukin-8 (IL8) Biomarker Activity (AID 2283078). As to conditions: primary human HUVEC with PBMC; actives raise or lower the signal. The method, boiled down:
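In this LPS system, chemical-treated human umbilical vein endothelium/PBMC co-cultures were harvested at 24 h for IL-8 ELISA.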

A short description of test [16]: BSK_LPS_SRB: Viability Assessment in the BioMAP Diversity Plus: LPS Assay (AID 2283079).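 Also: total protein by sulforhodamine B absorbance as a cytotoxicity measure; measured one day after compound addition; fitted in both directions against DMSO so loss or gain of signal counts.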 Particulars: primary human HUVEC with PBMC. The procedure, abridged: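 Cytotoxicity endpoint in human endothelial–PBMC co-culture: 24 h exposure, then SRB (0.1%) staining, 560 nm read.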
Read-out in test [17]: Interleukin-1 alpha (IL1a), IL1A (gene 3552)
Briefly: BSK_LPS_IL1a: BioMAP Diversity Plus: LPS Assay for Interleukin-1 alpha (IL1a) Biomarker Activity (AID 2283080). As to conditions: primary human HUVEC with PBMC; actives raise or lower the signal. The procedure, abridged:
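Primary human HUVEC and PBMC co-culture stimulated with LPS is dosed and harvested at 24 h. Both increases and decreases in ELISA-measured IL-1a are scored relative to DMSO.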

Read-out in test [18]: Monocyte Chemoattractant Protein-1 (MCP1), CCL2 (gene 6347)
The experiment in a line: BSK_LPS_MCP1: BioMAP Diversity Plus: LPS Assay for Monocyte Chemoattractant Protein-1 (MCP1) Biomarker Activity (AID 2283081).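 As to AC50: secreted MCP-1 protein quantified by ELISA in culture supernatant.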 As to conditions: primary human HUVEC with PBMC; actives raise or lower the signal. The method, boiled down: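 Values derive from bidirectional fitting against DMSO of ELISA-measured MCP-1 in a human primary endothelial and mononuclear cell co-culture, 24 h after chemical addition under LPS activation.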

A short description of test [19]: BSK_LPS_PGE2: BioMAP Diversity Plus: LPS Assay for Prostaglandin E2 (PGE2) Biomarker Activity (AID 2283082).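 As to AC50: secreted prostaglandin E2 measured by ELISA in LPS-stimulated co-culture.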 Particulars: primary human HUVEC with PBMC; actives raise or lower the signal. The method, boiled down: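 ELISA read-out of PGE2 from human umbilical vein endothelial cells co-cultured with peripheral blood mononuclear cells under LPS, 24 h post-dose. Gain or loss of signal scored relative to DMSO baseline.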

Calls of active or inactive are those of the source. The calls were made as follows: active = hit-call score of the fitted dose curve at least 0.9, where 1 is the maximum; inactive = score below 0.9.

Sequence of E-selectin (Homo sapiens) (P16581 whole entry, looked up): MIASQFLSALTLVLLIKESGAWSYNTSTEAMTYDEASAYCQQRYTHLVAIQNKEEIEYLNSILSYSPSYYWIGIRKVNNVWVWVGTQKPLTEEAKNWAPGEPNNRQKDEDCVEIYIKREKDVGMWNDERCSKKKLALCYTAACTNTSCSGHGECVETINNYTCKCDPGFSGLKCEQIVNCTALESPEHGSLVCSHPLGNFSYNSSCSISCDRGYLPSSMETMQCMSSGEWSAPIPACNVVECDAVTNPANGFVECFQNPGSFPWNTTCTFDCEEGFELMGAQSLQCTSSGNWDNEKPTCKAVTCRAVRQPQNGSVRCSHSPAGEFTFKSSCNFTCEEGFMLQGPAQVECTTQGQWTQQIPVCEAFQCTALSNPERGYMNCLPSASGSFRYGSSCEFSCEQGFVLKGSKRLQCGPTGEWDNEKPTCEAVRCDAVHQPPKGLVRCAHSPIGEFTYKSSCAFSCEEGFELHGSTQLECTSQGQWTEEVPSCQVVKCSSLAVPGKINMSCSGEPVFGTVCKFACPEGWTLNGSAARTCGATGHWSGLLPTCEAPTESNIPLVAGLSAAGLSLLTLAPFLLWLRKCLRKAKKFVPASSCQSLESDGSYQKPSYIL

Take `Clc1ccc(-c2ccccc2)cc1`: the result in test [1], in test [2], in test [3], in [4], in test [5] and in test [6] was inactive. The result in test [7], in [8], in [9], in test [10], in test [11] and in test [12] was inactive. Besides, the outcome in test [13] was “inactive”; with CD40, CD40 (gene 958), “inactive”; in test [14] it was “inactive”; in test [15], “inactive”; in test [16], “inactive”; in test [17], “inactive”. For the same molecule, the outcome in test [18] was inactive. For the same molecule, the AC50 in [19] is 17.2 µM (active).
With `COC(C)(C)CCC[C@H](C)C/C=C/C(C)=C/C(=O)OC(C)C`, the outcome in [1], in test [4], in test [5], in [13] and in [19] was inactive. The AC50 in test [2] was 20 µM (active); in test [3] it was 33.7 µM (active); in [6] it was 31.2 µM (active); in test [7], 30.7 µM (active); in test [8], 29.8 µM (active); in [9], 32.5 µM (active). For the same molecule, the AC50 in [10] is 25 µM (active); in test [11] it was 33.6 µM (active); in test [12], 15.3 µM (active); with CD40, CD40 (gene 958), 20 µM (active); in test [14], 35.3 µM (active); in [15], 33.5 µM (active). For the same molecule, the results for the AC50 in [16], in test [17] and in test [18] were 29.5 µM (active), 36.4 µM (active) and 29.6 µM (active), respectively.
On to `CC(C)(C)C(=O)CCl`, for which the outcome in test [1], in test [2], in test [3], in [4], in test [5] and in test [6] was inactive. Moreover, the result in [7], in test [8], in test [9], in [11], in test [12] and in test [13] was inactive. Further, the result in [14], in test [16], in test [18] and in test [19] was inactive. For the same molecule, the AC50 was 12.2 µM (active) in test [10]; 28.7 µM (active) with CD40, CD40 (gene 958); 33.9 µM (active) in test [17].
